In PubChem BioAssay (NCI):
This is part of a sample that, as a whole, favours compounds with a hit. Of some 83,000 tested, about 20% had one in any assay.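 Results are percent growth after 48 hours of single-concentration exposure. 100 means growth as in untreated cells, lower positive values show inhibition; negative values down to -100 show cell death.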 A number with no mark means an inactive call. Active and inactive are the calls of the source. How the source made its calls: active means growth percent below 10; inactive means the rest.

Tests used:
Assay in all cases: NCI-60 one-dose screen, 48 h (100 = growth as untreated, 0 = no growth, -100 = all killed)
Conditions in all cases: 10 µM unless noted
T-47D breast = system: T-47D breast
BT-549 breast = system: BT-549 breast
MDA-MB-435 melanoma = system: MDA-MB-435 melanoma
SW-620 colon = system: SW-620 colon
MCF7 breast = system: MCF7 breast
HCT-116 colon = system: HCT-116 colon
HCC-2998 colon = system: HCC-2998 colon
KM12 colon = system: KM12 colon

Structure (SMILES)	growth (T-47D breast)	growth (BT-549 breast)	growth (MDA-MB-435 melanoma)	growth (SW-620 colon)	growth (MCF7 breast)	growth (HCT-116 colon)	growth (HCC-2998 colon)	growth (KM12 colon)
Cc1nc2sc(C(=O)Nc3cccc(Cl)c3)c(N)c2cc1C(O)c1ccccc1 (stereo not given)	50.6%	52.6%	5.16% (active)	33.1%	21.9%	13.9%	17.8%	18.3%
COc1cc(-c2cc(-c3ccc(Nc4ncnc5cc(Cl)ccc45)cc3)nc(N3CCN(C)CC3)n2)cc(OC)c1OC	99.3%	94.5%	102%	72.4%	53.8%	64%	110%	86.1%
O=C1/C=C/[C@@H](O)[C@@H]2C[C@@H](O)C[C@H]2/C=C/CCC[C@H](CCOCc2ccccc2)O1	15.6%	7.15% (active)	7.86% (active)	-23.8% (active)	-10.3% (active)	-71.1% (active)	3.47% (active)	-60.5% (active)
COc1ccc2c(c1)c(-c1nc(-c3cn(C)c4ncccc34)cs1)cn2CCO	10.1%	76.9%	86.5%	93.6%	12%	74.2%	95.1%	49.5%
CCCCc1oc2ccccc2c1C(=O)c1ccc(O)cc1	75.3%	70.1%	52.2%	99.8%	104%	83.2%	460%	76.4%
O=C(/C=C/C12c3ccccc3C(c3ccccc31)C1C(=O)NC(=O)C12)c1ccccn1 (stereo not given)	9.45% (active)	11%	-23.7% (active)	-1.62% (active)	10.4%	-65% (active)	16.5%	1.06% (active)
CCOC(=O)c1n[nH]n2c1nc(=O)c1cnn(C)c12	96.5%	133%	105%	108%	92.8%	114%	100%	95.7%
Cc1ccc(-c2cc(C(=O)N3N=C(c4ccc(N)cc4)CC3c3ccc(Cl)cc3)c3ccccc3n2)cc1 (stereo not given)	35.9%	30.8%	-61.7% (active)	33.8%	17.8%	11.8%	37.9%	27.9%
O=C1OCC2=C1C(c1cccc(C(F)(F)F)c1)c1cc3c(cc1N2CCO)OCO3 (stereo not given)	28%	55%	-44.1% (active)	23.3%	20.9%	21.4%	69.9%	24.9%
Nc1ccc([N+](=O)[O-])cc1N=C/C=C/c1ccccc1	66.2%	55%	5.57% (active)	35.3%	51.5%	67.2%	73%	40.3%
C=CC(C)(O)CC/C=C(\CO)C(=O)OC1C(C)OC(O[C@](C)(C=C)CC/C=C(\CO)C(=O)O[C@H]2C[C@@]3(C(=O)OC4OC(CO)C(O)C(O)C4OC4OC(C)C(OC5OC(CO)C(O)C5O)C(OC5OC(CO)C(O)C(O)C5O)C4O)C(CC2(C)C)C2=CCC4[C@@]5(C)CC[C@H](OC6OC(COC7OC(C)C(O)C(O)C7OC7OCC(O)C(O)C7O)C(O)C(O)C6NC(C)=O)C(C)(C)C5CC[C@@]4(C)[C@]2(C)C[C@H]3O)C(O)C1O (stereo not given in full)	-54% (active)	104%	-80.5% (active)	-43.2% (active)	-50% (active)	6.13% (active)	-90.5% (active)	-86.7% (active)
CNCc1cccc2c1OCCOCCN(C)C(=O)CN(C)S(=O)(=O)c1ccc(cc1)-c1cnc(N)c(n1)C(=O)N2	-9.54% (active)	92.4%	-91.8% (active)	-4.13% (active)	11.6%	-69% (active)	28%	9.24% (active)
CCn1c2ccc(O)cc2c2c(C)c3c[n+](C(C)C)ccc3c(C)c21	-15.4% (active)	9.02% (active)	28.5%	25.6%	17.8%	37.3%	42.6%	15%
CN1CCN(C(=O)c2cc(-c3ccc4ncnc(N5CCc6cc(F)c(Cl)cc65)c4c3)cnc2N)CC1	-1.85% (active)	-20.4% (active)	-2.06% (active)	4.9% (active)	4.21% (active)	-30.3% (active)	-7.55% (active)	10.7%
CCOc1ccc(NC(=O)c2cc(OC)c(OC)c(OC)c2)cc1	37.2%	44.5%	-10.9% (active)	31.6%	20.8%	18%	55.5%	22.8%
